Assay results published in ChEMBL document CHEMBL3988442, “University of Dundee, Small-Polar-MMV Screening Library” (2021).
Screen size: about 48,000 compounds; about 13,000 (27%) showed an effect of 50% or more. This is one part of the list.

System: Wolbachia pipientis
Assay: Anti-Wolbachia Cell-Based Screen
Assay type: functional
Parameters: scale not given: in the data most compounds retested in dose-response had high values
Settings: 5 µM

Row | Structure (SMILES) | Percent Effect
1 | CCCc1nc(C)cc(N2CCC3(CCC(=O)N(CCOC)C3)CC2)n1 | 0.7545%
2 | Cn1cc(CN2CC[C@@H]3[C@@H](CCC(=O)N3CCc3ccccc3)C2)cn1 | -6.541%
3 | O=C(NCCNC(=O)C1CCN(CC(F)(F)F)CC1)c1ccoc1 | 16.83%
4 | CCc1cc(C(=O)NCC2CCN(Cc3cccc(C#N)c3)C2)on1 (stereo not drawn) | 4.535%
5 | CC(C)N1CC2(CCCN(c3ncc(Cl)cc3F)C2)CCC1=O (stereo not drawn) | -5.351%
6 | CNc1oc(-c2ccc(OC)c(S(=O)(=O)N3CCCCC3)c2)nc1C#N | -6.371%
7 | CC(C)CNC(=O)c1cc(C2CC2)nc2c1c(C1CCCN1)nn2C (stereo not drawn) | 129.8%
8 | Cc1cnn(C2(C(=O)O)CCN(c3ccncc3F)CC2)c1 | 13.66%
9 | Cc1cc(C)n(CC2CCCN2CC(=O)Nc2nnc(C)s2)n1 (stereo not drawn) | -4.484%
10 | CN(C)CCOCc1cncc2c1CCN(Cc1ccccn1)C2.O=C(O)C(F)(F)F.O=C(O)C(F)(F)F.O=C(O)C(F)(F)F | 94.64%
11 | CCn1cc(C(=O)Nc2ccc(C)cc2C(=O)OC)cn1 | -8.405%
12 | CC(C)N(C)Cc1cnc2n1CCN(CCc1ccccc1)C2.O=C(O)C(F)(F)F.O=C(O)C(F)(F)F | 1.323%
13 | O=c1[nH]nc2c(N3CCCCCC3)nccn12 | 114.9%
14 | CC(C)n1ncc2c1NC(=O)CC21C(=O)Nc2c(Cl)cc(Cl)cc21 (stereo not drawn) | -10.03%
15 | CS(=O)(=O)N1CCC(NC(=O)COc2cccc(Cl)c2)CC1 | 141.5%
16 | Cc1cc(CC(C)Nc2ncnc3cccc(F)c23)[nH]n1 (stereo not drawn) | -16.45%
17 | O=C(NS(=O)(=O)Cc1ccc(F)cc1)C1CCc2ccccc21 (stereo not drawn) | 9.1%
18 | Cc1cnn(CC2CCCN2C(=O)c2cccc(-n3ccc(C)n3)c2)c1 (stereo not drawn) | 119%
19 | CN(Cc1cc(=O)c(O)co1)C1CCN(c2ccc(F)cc2)CC1 | -14.07%
20 | CC(C)Cc1cc(NC(=O)c2ccccc2)n(C)n1 | 80.95%
21 | CCn1c(C)nnc1SCCNC(=O)c1cnc(N(C)C)nc1C | -11.93%
22 | CC(C)n1cnc2ccc(NC(=O)CCCn3cccn3)cc2c1=O | 106%
23 | O=C(Nc1ccccc1OC(F)(F)F)C1CCS(=O)(=O)C1 (stereo not drawn) | 4.045%

Row | Structure (SMILES) | Percent Effect
24 | N#Cc1cccc(NC(=O)N[C@H](CO)c2ccccc2)c1 | -16.24%
25 | O=C(C1CCOC1)N1CCN(CC(F)(F)F)c2ccccc21 (stereo not drawn) | 125.3%
26 | Cc1cc(N2CCN(C(=O)CCc3scnc3C)CC2)nc(N)n1 | 8.877%
27 | CCc1cnc(C)nc1NCCNc1nc(C)cc(=O)[nH]1 | -6.452%
28 | COc1ccc(CC(=O)N2CC[C@@H]3NC(=O)CC[C@@H]32)cc1 | -10.22%
29 | Cc1cc(CNC(=O)CCN2CCN(c3ccccn3)CC2)c(C)o1 | -14.14%
30 | CC(C)(C)c1nccc(N2CCC(OCCN3CCCCC3)C2)n1 (stereo not drawn) | 4.599%
31 | CCC(C)N(Cc1ccncc1)Cc1ccccc1Cn1cccn1 (stereo not drawn) | 4.156%
32 | Cc1cc2ccccc2n1CCC(=O)N1CCCCC1CCO (stereo not drawn) | -1.29%
33 | CC1CCN(S(=O)(=O)N2CCc3sccc3C2)CC1 | 3.018%
34 | Cc1nnc(SCC(=O)N2CCC3(CC2)c2ccccc2CC3O)o1 (stereo not drawn) | -11.87%
35 | COc1cccc(N2Cc3nc(=O)[nH]n3C2=O)c1 | -15.51%
36 | CC(C)n1ccnc1C1CCN(C(=O)N2CCCC2)CC1 | -25.38%
37 | O=S(=O)(c1cccnc1)N1C[C@@H]2COC[C@]2(COCC2CC2)C1 | 5.387%
38 | C[C@@H]1CN(CCC(=O)N(C)Cc2ccccc2)CC[C@@]1(O)C1CCC1 | 22.93%
39 | O=C(C1CCCN1S(=O)(=O)C1CCCC1)N1CCSCC1 (stereo not drawn) | -23.1%
40 | CCc1nc(C2CCCN2C(=O)c2c[nH]c(C)n2)no1 (stereo not drawn) | -5.998%
41 | COCC(NC(=O)c1cc[nH]n1)c1cccc(C(F)(F)F)c1 (stereo not drawn) | -1.057%
42 | CC(C)N(C)[C@@H]1CCN(C(=O)[C@H]2CCCO2)[C@H]1Cc1cnn(C)c1 | -7.042%
43 | CC(C(N)=O)N(C)CCCc1cc(-c2ccc(F)cc2)n(C)n1 (stereo not drawn) | 117.2%
44 | N[C@@H]1CCN(Cc2cccc(N3CCOCC3)c2)C[C@H]1O | -37.83%
45 | COCc1cccc(C(=O)N2CCCCC2c2nccs2)c1 (stereo not drawn) | 13.03%
46 | O=C(NCCN1CCOCC1)c1ccc(OCc2ccccc2)nc1 | -12.09%

Row | Structure (SMILES) | Percent Effect
47 | O=C(O)C(F)(F)F.O=C1CCCN1CC1CN(CC2CCOCC2)Cc2nccn2C1 (stereo not drawn) | -5.52%
48 | OC(CNCCn1cccn1)c1ccc(F)c(F)c1 (stereo not drawn) | -2.779%
49 | O=S(=O)(NCC(O)c1cccs1)c1ccccc1Cl (stereo not drawn) | 2.157%
50 | Cc1ccnc(C2CCN(C(=O)c3cnn(C)c3)CC2)n1 | 85.52%
51 | O=C(C1=CCCC1)N1CCC[C@]2(C[C@@H](Oc3ncccc3F)CO2)C1.O=C(O)C(F)(F)F | -5.101%
52 | CC(C)S(=O)(=O)NCC1CCCN(C(=O)c2ccc(F)cc2)C1 (stereo not drawn) | -11.51%
53 | O=C(c1ccco1)N1CCc2ncnc(NCc3ccccn3)c2CC1 | -3.443%
54 | Cc1nocc1C(=O)N1CCc2c(CN(C)C(C)C)n[nH]c2C1 | -1.781%
55 | CCN1C(=O)CCC12CCCN(S(=O)(=O)c1cccc(C)c1)CC2 (stereo not drawn) | -13.05%
56 | Cc1cnc(N2CCCn3c(nnc3CN(C)C(C)C)C2)nc1.O=C(O)C(F)(F)F | 99.73%
57 | CN1CCN(C2CCN(CCOc3ccccc3)CC2)C1=O | 94.15%
58 | CC(C)[C@@H]1CN(S(=O)(=O)Cc2ccccc2)C[C@H]1C(=O)O | 3.081%
59 | Cc1cnn(CC2CCCCN2C(=O)c2ccc3[nH]c(=O)[nH]c3c2)c1 (stereo not drawn) | 108.3%
60 | CN(c1ccccc1C(=O)O)S(=O)(=O)c1cccc2cccnc12 | -35.11%
61 | O=S(=O)(N1CCCC1)N(Cc1ccccc1)CC1CCCO1 (stereo not drawn) | 124.5%
62 | CCCOC1CCCN(c2nc(CC)nc3c2cnn3C)C1 (stereo not drawn) | 107.1%
63 | CCc1nc(CCNC(=O)Nc2cc(C(N)=O)sc2C)cs1 | 34.11%
64 | COCCNc1ccc(-c2noc([C@@H]3CCCN3)n2)cn1 | 5.755%
65 | CCn1cc(N)c(-c2nnc3n2CCC3)n1 | 92.6%
66 | COCCNc1nc2c(c(NCc3ccncc3)n1)CCNCC2 | 24.23%
67 | CCc1ccc(CNC2(c3ccc(F)cc3)CCOCC2)o1 | 6.225%
68 | Cc1cccc(CN2CCc3cc(C(=O)O)c(N(C)C)nc3CC2)n1.O=C(O)C(F)(F)F.O=C(O)C(F)(F)F | 105.7%
